Among all 350,000 compounds or so, about 31,000 (8.9%) were called active. Inconclusive results (about 15%) are left out. What follows is part of a selection rich in actives, with near analogues and random picks from the rest. Where a call stands in place of a potency, no number is given. Values without a mark were called inactive. The call rests on the fitted dose curve; in most records, active means well fitted inhibition curve with a large enough effect; inconclusive means small, poorly fitted or top-dose-only effect; inactive means no such curve, though single readings can be large or run the other way.
biological target: Histone-lysine N-methyltransferase EHMT2 (Homo sapiens) (UniProt Q96KQ7); test: qHTS Assay for Inhibitors of Histone Lysine Methyltransferase G9a; details: G9a H3K9 monomethylation, AlphaScreen, 2 h; series mostly up to 59 µM; further: nearly all actives have a fitted effect of over 75% in size
Sequence (Q96KQ7 913-1193 limits assumed): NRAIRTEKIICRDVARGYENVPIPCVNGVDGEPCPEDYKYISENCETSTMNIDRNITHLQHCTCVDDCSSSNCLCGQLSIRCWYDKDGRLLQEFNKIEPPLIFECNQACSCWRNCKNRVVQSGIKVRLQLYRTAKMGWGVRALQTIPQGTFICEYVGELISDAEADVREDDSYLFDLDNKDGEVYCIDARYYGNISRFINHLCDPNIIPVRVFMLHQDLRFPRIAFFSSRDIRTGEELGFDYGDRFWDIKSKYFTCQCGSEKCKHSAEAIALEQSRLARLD
Method in brief: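 Chemiluminescent proximity detection of H3K9 monomethylation, read after 10 min bead incubation in the dark. Reaction: 20 nM G9a, 500 nM biotin-H3K9 peptide, 20 uM SAM cofactor, 2 h, room temperature, following 15 min enzyme-compound preincubation.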
Potency means the concentration at half of the fitted maximal effect.

SMILES | Potency | activity, negative = inhibition
N#Cc1c(-c2cccs2)nc(SCC(=O)c2ccc(Br)cc2)[nH]c1=O | 39.8 µM (active) | –
CCC(=O)Nc1ccc(C)cc1-c1nc2ccccc2n(Cc2ccccc2)c1=O | inactive | –
CCOC(=O)CNC(=O)N1c2ccccc2Sc2ccccc21 | inactive | –
CN(CC1CCCO1)S(=O)(=O)c1ccc(C(=O)Nc2ccc([N+](=O)[O-])cc2)cc1 (stereo not drawn) | inactive | –
COC(=O)c1sc(=S)n(-c2ccccc2)c1N | 3.16 µM (active) | –
Cc1ccc(N2C(=O)CC(N3CCSCC3)C2=O)c(C)c1 (stereo not drawn) | inactive | –
CCNC(=O)c1cnn(-c2ccccc2)c1-c1ccccc1 | – | -1.29% [at 102 µM]
CCCCc1nn2c(=O)cc(COC(=O)c3ccc(NC(=O)c4ccccc4C)cc3)nc2s1 | inactive | –
O=C(CCN1C(=O)C2C3C=CC(C3)C2C1=O)Nc1ccccc1F (stereo not drawn) | inactive | –
CN(C)CCCN(C(=O)COc1ccccc1)c1nc2c(Cl)cccc2s1 | 31.6 µM (active) | –
COc1ccc(Cc2nc3ccc(C(=O)NCc4ccccc4Cl)cc3o2)cc1 | inactive | –
COc1ccc(-c2nc(CS(=O)CC(=O)NCc3ccccc3)c(C)o2)cc1OC (stereo not drawn) | – | -13.1% [at 102 µM]
O=S(=O)(NC1CC1)c1ccc(Cl)cc1 | inactive | –
CCOC(=O)c1c(S(=O)(=O)N2CCCC(C(=O)NCc3ccc(F)cc3)C2)c(C)n(CC)c1C (stereo not drawn) | inactive | –
CCCc1[nH]nc2c1C(c1ccc(OC(=O)c3ccco3)cc1)C(C#N)=C(N)O2 (stereo not drawn) | inactive | –
COc1ccc(CCNc2ncnc3onc(-c4ccc(Cl)cc4)c23)c(OC)c1 | inactive | –
CCOc1ccc(NC(=O)C(CC(C)C)N2Cc3ccccc3C2=O)cc1 (stereo not drawn) | inactive | –
Cc1ccc(Nc2nc(CSc3nnc(-c4ccncc4)n3-c3ccccc3C)cs2)cc1 | 44.7 µM (active) | –
CCOC(=O)c1sc(NC(=O)c2ccncc2)nc1C | inactive | –
COc1ccc(NC(=O)CSc2nc3ccccc3n2CC(=O)N2CCCCC2C)cc1 (stereo not drawn) | inactive | –
CCOc1cc(-c2noc(CCC(=O)N3CCOCC3)n2)ccc1OC | inactive | –

SMILES | Potency | activity, negative = inhibition
COc1ccc(-n2c(SC)nc3sc4c(c3c2=O)CCN(C(C)=O)C4)cc1 | inactive | –
CCOC(=O)c1c(NC(C)=O)sc2c(O)c(Br)ccc12 | 1.58 µM (active) | –
COc1ccc(OC)c(CCNC(=O)CCn2ccc3cc(S(=O)(=O)N4CCCC4)ccc32)c1 | inactive | –
Cc1cc(NC(=O)CSc2nc(C(C)C)nc3sc4c(c23)CCC(C)C4)no1 (stereo not drawn) | 1 µM (active) | –
O=C(Nc1cccc(S(=O)(=O)N2CCCCC2)c1)c1ccc2c(c1)OCO2 | 1 µM (active) | –
CCNC(=S)Nc1ccc(OC(F)(F)F)cc1 | inactive | –
COc1ccc(C2CC(c3cccs3)=NN2c2ccc(F)cc2)cc1OC (stereo not drawn) | 3.98 µM (active) | –
CCc1ccc(C(=O)NNC(=O)C2CCN(c3ncnc4sc(C)c(C)c34)CC2)cc1 | inactive | –
COCc1nnc(NC(=O)c2ccc3c(c2)OCO3)s1 | inactive | –
Cn1c(=O)c2sccc2n2c(CCC(=O)NCc3ccccc3Cl)nnc12 | inactive | –
N#C/C=C1\Sc2ccccc2C(=O)N1CC(=O)N1CCN(S(=O)(=O)c2ccccc2)CC1 | 70.8 µM (active) | –
O=C(CSc1nnc(-c2cccs2)n1-c1ccccc1)N1CCN(C(=O)c2ccco2)CC1 | 7.08 µM (active) | –
COc1ccc(N2CCN(C(=O)CSCc3nc(-c4ccccc4Cl)oc3C)CC2)cc1 | inactive | –
CCOCCCn1c(SCC(=O)Nc2ccc(CC)cc2)nc2ccccc2c1=O | inactive | –
O=C1C=C(c2cccc(Br)c2)C[C@@H](c2ccc(F)cc2)C1 | – | -5.82% [at 0.501 µM]
CC1=C(C(=O)Nc2ccccc2Cl)C(c2cccs2)n2ncnc2N1 (stereo not drawn) | inactive | –
O=C(c1cccs1)N1CCN(Cc2ccc3c(c2)OCO3)CC1 | 56.2 µM (active) | –
O=C(CSc1ccccc1)Nc1ccc(C(=O)Nc2cccc(O)c2)cc1 | inactive | –
C#CCOc1ccccc1/C=C1/C(=O)ON=C1C | inactive | –
COc1cc(C(=O)N2CCC(c3ccncc3)CC2)cc(OC)c1OC | inactive | –
Cc1ccc(Cc2nc3ccccc3nc2SCC(=O)Nc2cccc(C(F)(F)F)c2)cc1 | inactive | –

SMILES | Potency | activity, negative = inhibition
O=C(NC(=O)N1CCOCC1)c1ccccc1 | inactive | –
COc1ccccc1-c1cc2nc(C)c(CCC(=O)O)c(C)n2n1 | inactive | –
COc1ccc(CCNc2ncnc3c2nnn3Cc2ccccc2)cc1 | inactive | –
CC(C)c1ccc(NC(=O)c2ccc3c(O)c(S(=O)(=O)c4ccccc4)c(=O)[nH]c3c2)cc1 | inactive | –
O=C(c1cc(-c2ccc(F)cc2)on1)N1CCN(c2ccc(F)cc2)CC1 | inactive | –
O=C1CCN(C(=O)Nc2ccccc2)N1 | 7.94 µM (active) | –
COc1cc(C2c3c(oc4ccccc4c3=O)C(=O)N2c2nc(C)c(C)s2)ccc1O (stereo not drawn) | inactive | –
O=C(CNC(c1ccccc1)c1ccccc1)Nc1ccc(F)cc1 | inactive | –
Cc1ccc2[nH]c(=O)c(-c3nc4c(C)cccn4c3NCc3ccco3)cc2c1 | inactive | –
COc1ccc2cc(C(=O)O)n(CC(=O)c3ccccc3)c2c1 | inactive | –
CCOc1ccc(S(=O)(=O)N2CCC(C(=O)OCc3ccc(OC)cc3)CC2)cc1 | inactive | –
CN(Cc1ccccc1)C(=O)c1cc2c(=O)n(C)c3ccccc3c2s1 | inactive | –
Cc1ccc(C)c(NC(=O)COC(=O)CSc2ccccc2)c1 | – | 0.0476% [at 12.7 µM]
CN(C(=O)CSc1nc2ccc(NC(=O)COc3ccccc3)cc2s1)c1ccccc1 | inactive | –
Cc1ccccc1OCc1nc2c3cnn(-c4ccccc4F)c3ncn2n1 | inactive | –
COc1ccc(-c2nnc(SCC(=O)c3cccs3)o2)c(OC)c1 | – | -1.85% [at 102 µM]
CC(C)Cn1c(C2CC(=O)N(c3ccccc3Cl)C2)nc2ccccc21 (stereo not drawn) | inactive | –
COC(=O)Cc1ccc(NC(=S)NCc2ccccc2)cc1 | inactive | –
CCCCSc1nc2ccccc2[nH]1 | inactive | –
CC1(c2ccc3ccccc3c2)NC(=O)NC1=O (stereo not drawn) | inactive | –
O=C(NC(=S)Nc1ccccc1N1CCCCC1)c1ccc(F)cc1 | inactive | –
